From PubChem BioAssay
NALP3 yeast inh – NALP3 inhibition in yeast; inhibition, % at 10 µM; AID 2825; 330,000 tested, 0.39% active; Yeast reconstituted NLRP3/ASC/caspase-1, beta-gal luminescence, 24 h;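 active means inhibition of 50% or more; inactive means inhibition below 50%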;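 further: plate controls were induced DMSO wells for no effect and uninduced yeast grown without galactose for full effect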
tim23-1 inh – inhibits growth of tim23-1 mutant yeast; S. cerevisiae tim23-1 growth, BacTiter-Glo luminescence, 24 h; AID 463212; inhibition, % at 20 µM; 330,000 tested, 1.3% active;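 active means growth inhibition of the mutant yeast at or above 50%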;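 further: temperature-sensitive mutant grown at 25 °C; plate controls were DMSO-treated mutant yeast for no effect and medium wells lacking yeast for full effect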
tim10-1 inh – tim10-1 yeast growth inhibition; S. cerevisiae tim10-1 ts strain growth, BacTiter-Glo, 24 h; inhibition, % at 20 µM; 330,000 tested, 2.2% active; AID 463190;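 active means inhibition of at least 40%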;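 further: mutant grown at 25 °C; 0% = DMSO wells with yeast and 100% = wells holding no yeast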
TIM10 inh – inhibits growth of TIM10 yeast strain. 330,000 tested, 1.4% active. S. cerevisiae TIM10 strain growth, BacTiter-Glo luminescence, 24 h. inhibition, % at 10 µM;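 active means inhibition of 40% or more at the single tested concentration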;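 further: wild-type TIM10 isogenic control strain grown at permissive 25 °C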
SKKanGAS inh – SKKanGAS growth inhibition | S. pyogenes SKKanGAS, kanamycin growth, BacTiter-Glo, 6 h | inhibition, % at 7.5 µM | 300,000 tested, 1.3% active | AID 1662;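 active means mean replicate score, as percent of positive control median, at least 50; inconclusive means mean below 50 but one replicate at or above 50; inactive means mean and every replicate below 50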;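 further: strain carries kanamycin resistance gene driven by streptokinase promoter and grows in 40 µg/ml kanamycin; loss of luminescence reflects streptokinase promoter inhibition or plain growth inhibition; 0% = median of DMSO wells and 100% = positive control at its reference dose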
NALP3 confirm – confirmation of NALP3 inhibitors in yeast | shares compounds with NALP3 yeast inh | yeast expressing human NALP3, luminescence | inhibition, % at 10 µM | 1,300 tested, 81% active | AID 435006; in the data active means inhibition above about 48%
Casp1 ASC ctr – counter-screen for NALP3 inhibitors: yeast caspase-1-ASC. shares compounds with NALP3 yeast inh. yeast expressing Caspase-1-ASC, luminescence counter screen. inhibition, % at 10 µM. 1,000 tested, 66% active. AID 488784
NALP3 retest – yeast NALP3 inhibition, confirmed on retest; inhibition, % at 10 µM; AID 488794; shares compounds with NALP3 yeast inh; 1,000 tested, 53% active; yeast expressing human NALP3, luminescence read-out
* hit, by the source's call; u = inconclusive; x = not tested or not shown. Most compounds without a hit are left out; they make up all but 4.6% or so of the library. Unless noted, no stated cut-off is given here; in the data, active means inhibition above about 50%; inactive means the rest.

SMILES	NALP3 yeast inh	tim23-1 inh	tim10-1 inh	TIM10 inh	SKKanGAS inh	NALP3 confirm	Casp1 ASC ctr	NALP3 retest
Cc1cc(C)cc(-n2cnc3cc(C(=O)O)ccc32)c1	-1	9	-3	10	-4	x	x	x
O=C(Nc1ccccc1)c1cc2ccccc2o1	52*	35	-9	-5	14	51*	53*	53*
C/C(=N\Nc1ncc(Br)cn1)c1cccc([N+](=O)[O-])c1	51*	29	13	-2	-1	61*	64*	49
C=C(c1ccccc1Cl)[n+]1ccccc1	10	1	9	3	2	x	x	x
Cc1cc2nc(Cl)c(Cl)nc2cc1C	-16	3	9	-15	-4	x	x	x
O=C(CCc1ccccc1)NC1(Cc2ccccc2)CCN(CCCc2ccccc2)C1=O (configuration not stated)	18	42	26	18	x	x	x	x
Cc1cccc(C)c1NC(=O)C(C)N (configuration not stated)	55*	5	3	-3	17	59*	40	43
Cc1ccc(-c2noc(CN3CCCCC3)n2)cc1	23	9	18	-15	-1	x	x	x
CCCn1nc(NC(=O)c2cccs2)c2cc3ccc(C)cc3nc21	21	-2	-4	-3	3	x	x	x
CCc1c(C(=O)NC(C)C2CCCO2)csc1C (configuration not stated)	13	4	16	6	1	x	x	x
COc1ccc(-c2nnc(SCc3cccc(C#N)c3)o2)cc1	54*	21	-24	8	-6	37	x	x
Fc1cccc2sc(Nc3nc4cc5c(cc4s3)OCCO5)nc12	23	16	8	9	42	x	x	x
Cc1ccc(Nc2c([N+](=O)[O-])ccc3c2=NC2(CCCCC2)N=3)cc1	52*	40	9	30	7	56*	x	x
COc1cccc(NC(=O)c2ccc(OC(F)(F)F)cc2)c1	50*	15	4	15	8	63*	41	19
Nc1nc2ccccc2cc1S(=O)(=O)c1ccccc1	83*	12	-18	-28	2	87*	x	x
COCCN(C(=O)CCc1nnc(CCc2c[nH]c3ccccc23)o1)C(C)C	3	18	17	10	-4	x	x	x
COc1ccc(Cl)cc1C(=O)Nc1nc2ccccc2[nH]1	72*	31	-23	22	12	78*	77*	72*
COc1ccccc1-c1ccc(SCc2ccc(C)cc2)nn1	54*	8	3	-10	3	59*	52*	55*
O=S(=O)(c1ccc(Cl)cc1)c1snnc1-c1ccccc1	61*	31	13	-6	15	72*	74*	66*
COc1ccc(NC(=O)c2cc3ccccc3o2)cc1	55*	40	-11	12	-5	79*	66*	61*
Cc1cc(-c2ccc(C(C)C)c(S(=O)(=O)Nc3ccccn3)c2)on1	12	21	17	8	2	x	x	x
O=C(/C=C/c1ccc(O)c([N+](=O)[O-])c1)c1ccc2ccccc2c1	13	11	12	0	9	x	x	x
O=C1C(Cl)=C(NCCCO)C(=O)c2ccccc21	21	30	29	25	6	x	x	x
CC(=O)c1cccc(NC(=O)CCC(=O)Oc2ccc(C)cc2)c1	23	6	15	-18	2	x	x	x
N#Cc1ccc(NC(=O)Nc2ccc(Cl)cc2)cc1	72*	14	23	27	55*	57*	48	60*
COc1ccc(CNC(=O)[C@]2(C)CCC[C@@]3(C)C4CC[C@@]5(C)C[C@]4(CCC32)CC5=O)cc1 (some centres not stated)	51*	13	-14	-53	x	35	x	x
Cc1c(C(=O)NCCC2=CCCCC2)oc2ccc(S(=O)(=O)N3CCOCC3)cc12	58*	26	9	23	x	62*	55*	43
Cc1c(C)n(CC(O)CNCCO)c2ccccc12 (configuration not stated)	14	-1	8	-4	2	x	x	x
